The nature of experiment [1]: qHTS of pediatric cancer cell lines to identify multiple opportunities for drug repurposing: Confirmatory screen for SK-N-SH cells (AID 1347129).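 Also: cells exposed to compound for 48 h before viability read; nearly all actives have a fitted effect of over 60% in size.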 Also: potency is read from the fitted curve at half-maximal effect. The settings on record: SK-N-SH neuroblastoma cell viability; series mostly up to 46.1 µM. In outline:
(§1)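 Cells (500-1,000/well) in growth media were settled 5 h at 37 degrees C, then given compounds for 48 h. Viability was read as CellTiter-Glo luminescence. Primary runs used MIPE at 11 points (0.78 nM-46 µM) and NPC at 8 points (0.59 nM-46 µM); follow-ups used 11 points.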
(In general: qHTS replaces the single test concentration by a dilution series.)

Experiment [2] relates to Zika virus NS2B-NS3 protease. The experiment can be described thus: Primary screen GU AMC qHTS for Zika virus inhibitors (AID 1347154). Also: nearly all actives have a fitted effect of over 70% in size. Also: potency is read from the fitted curve at half-maximal effect. The settings on record: Zika NS2B-NS3 unlinked protease, AMC fluorogenic substrate; series mostly up to 54.1 µM. In outline:
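Unlinked Zika NS2B hydrophilic domain/NS3 protease domain noncovalent complex (25 nM final) in 10 mM Tris-HCl pH 8.0, 0.01% Tween 20, with AMC peptide substrate. Fluorescence (ex 340, em 450 nm) change over 15 min, room temperature; percent inhibition fitted to 4-parameter Hill equation.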

Experiment [3] in a line: qHTS of pediatric cancer cell lines to identify multiple opportunities for drug repurposing: Confirmatory screen for OHS-50 cells (AID 1347128).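 Also: compound exposure lasted 48 h at 37 degrees C; nearly all actives have a fitted effect of over 55% in size.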 Also: potency is read from the fitted curve at half-maximal effect. To be noted: OHS-50 osteosarcoma cells viability; series mostly up to 45.9 µM. In short, it runs like this: as §1
The test system of experiment [4] is Zika virus NS2B-NS3 protease (unlinked complex). The experiment can be described thus: Primary screen GU Rhodamine qHTS for Zika virus inhibitors: Unlinked NS2B-NS3 protease assay (AID 1347159). Also: nearly all actives have a fitted effect of over 60% in size. Also: potency is read from the fitted curve at half-maximal effect. To be noted: Recombinant ZIKV NS2B-NS3 protease, Rhodamine110 substrate fluorescence; series mostly up to 107 µM. In outline: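 Buffer 10 mM Tris-HCl pH 8.0, 0.01% Tween 20. Unlinked protease 25 nM; compound preincubation 15 min, RT, protected from light. Substrate Rhod110, 1.5 microM; ~15% conversion in 15 min.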

Experiment [5] has as its target Furin (Homo sapiens) (UniProt P09958). The experiment can be described thus: Furin counterscreen qHTS for Zika virus inhibitors (AID 1347149). Also: nearly all actives have a fitted effect of over 70% in size. Also: potency is read from the fitted curve at half-maximal effect. The settings on record: furin enzymatic counterscreen, fluorogenic substrate; series mostly up to 57.5 µM. In outline: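 Counterscreen measures cleavage of 2 microM BOC-RVRR-AMC, below its ~15 microM Km, by 5 nM full-length human furin at pH 7.0 after a 15-min compound preincubation. Inhibition derives from the 15-min fluorescence increase at 37C.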

Experiment [6] relates to Zika virus NS2B-NS3 protease (linked construct). As to the kind of experiment: Confirmatory screen NINDS AMC qHTS for Zika virus inhibitors (AID 1347152). Also: nearly all actives have a fitted effect of over 70% in size. Also: potency is read from the fitted curve at half-maximal effect. The settings on record: Purified linked NS2B-NS3, AMC substrate fluorescence; series mostly up to 56.6 µM. In short, it runs like this:
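Linked NS2B-NS3 protease, 1 nM, in 10 mM Tris-HCl pH 8.0, 0.01% Tween 20; compounds preincubated 15 min at room temperature. Nle-KRR-AMC 10 microM (Km 18.3 µM); 15-min fluorescence change (340/450 nm) fitted to 4-parameter Hill.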

The subject of experiment [7] is Zika virus NS2B-NS3 protease (unlinked complex). The experiment can be described thus: Confirmatory screen GU AMC qHTS for Zika virus inhibitors (AID 1347153). Also: nearly all actives have a fitted effect of over 70% in size. The settings on record: Recombinant NS2B-NS3 protease, AMC substrate fluorescence; series mostly up to 57.1 µM. In outline: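 Noncovalent NS2B hydrophilic domain/NS3 protease complex (25 nM) in 10 mM Tris-HCl pH 8.0, 0.01% Tween 20 was preincubated 15 min at room temperature with compounds. Then 10 µM AMC substrate (Km 18.3 µM) was added; fluorescence was read over 15 min and fitted to a 4-parameter Hill equation.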

The nature of experiment [8]: ZIKV-mCherry secondary qHTS for Zika virus inhibitors (AID 1347158). Also: top concentration of the series differs between compounds. To be noted: Vero cells, ZIKV-mCherry infection imaging, 48-72 h; series mostly up to 49.2 µM. From the text: Assay Submitters (PI): Avindra Nath, Ph.D., National Institute of Neurological Disorders and Stroke (NINDS), Bethesda, MD Radhakrishnan Padmanabhan, Ph.D., Georgetown University (GU), Washington D.C. Zika Virus causes congenital defects, including microcephaly and is associated with Guillain-Barre syndrome, eningoencephalitis and myelitis in infected adult. […] Using a target-based approach, we hope to establish a screening paradigm to uncover novel, cell-active NS2B-NS3 protease (Zika Virus) specific inhibitors from NCATS' collection of small molecules using qHTS. […] Four assay panel was created to identify potential Zika Virus inhibitors. Namely, (1) GU unlinked NS2B-NS3 AMC tagged protease qHTS, (2) GU unlinked NS2B-NS3 Rhodamine tagged protease qHTS, (3) NINDS linked NS2B-NS3 AMC tagged protease qHTS, (4) NINDS linked NS2B-NS3 Rhodamine tagged protease qHTS. Active compounds were re-acquired and re-screened to confirm inhibition. Inhibitors were further screened against various confirmatory and counterscreens in dose response format. […] A DAPI (mCherry counterscreen) which determine Vero cell toxicity was used to exclude false positive compounds. […] Early Translation Branch (ETB) National Center for Advancing Translational Sciences (NCATS), Rockville, MD National Institute of Health (NIH), Bethesda, Maryland
384 well ZIKV-mCherry Assay: We have developed a new orthogonal imaging assay in 384-well plate format, which uses recombinant virus ZIKV-mCherry in Vero cells. […] The TIFFs were quantitated using the canned Multi Target Analysis protocol (GE Investigator Workstation software v3.7.2). […] A recombinant Zika viral infection was monitored in the Cy5 channel (cells) using a 2 microm collar dilation from the nuclear bitmap. mCherry objects with an average nuclear RFU intensity above 450 (3 stdev above mean negative control wells) were considered "mcherry positive" and data was analyzed by percent infection rate.

Experiment [9] in a line: Confirmatory screen GU Rhodamine qHTS for Zika virus inhibitors qHTS (AID 1347157). To be noted: purified enzyme assay, Rhodamine110 substrate fluorescence, 15 min; series mostly up to 114 µM. In outline: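 Enzyme 25 nM in Tris-HCl pH 8.0 + 0.01% Tween 20; compounds up to 114 microM, 15 min RT dark; + Rhod110 substrate 1.5 microM; read t0 and 15 min; delta fluorescence → % inhibition → 4-parameter Hill fit.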

Potency and outcome data for 30 compounds are collected here from PubChem BioAssay (NCATS).

Records with an inconclusive call do not appear. Calls of active or inactive are those of the source. Calls follow the shape of the dose curve; as a rule, active = well fitted curve in the direction sought with a large enough effect; inconclusive = small, poorly fitted or top-dose-only effect, or another doubt; inactive = no such curve, though single readings can be large; an effect the other way counts as inactive or inconclusive.

Chain of Furin (Homo sapiens) (P09958 whole entry, looked up): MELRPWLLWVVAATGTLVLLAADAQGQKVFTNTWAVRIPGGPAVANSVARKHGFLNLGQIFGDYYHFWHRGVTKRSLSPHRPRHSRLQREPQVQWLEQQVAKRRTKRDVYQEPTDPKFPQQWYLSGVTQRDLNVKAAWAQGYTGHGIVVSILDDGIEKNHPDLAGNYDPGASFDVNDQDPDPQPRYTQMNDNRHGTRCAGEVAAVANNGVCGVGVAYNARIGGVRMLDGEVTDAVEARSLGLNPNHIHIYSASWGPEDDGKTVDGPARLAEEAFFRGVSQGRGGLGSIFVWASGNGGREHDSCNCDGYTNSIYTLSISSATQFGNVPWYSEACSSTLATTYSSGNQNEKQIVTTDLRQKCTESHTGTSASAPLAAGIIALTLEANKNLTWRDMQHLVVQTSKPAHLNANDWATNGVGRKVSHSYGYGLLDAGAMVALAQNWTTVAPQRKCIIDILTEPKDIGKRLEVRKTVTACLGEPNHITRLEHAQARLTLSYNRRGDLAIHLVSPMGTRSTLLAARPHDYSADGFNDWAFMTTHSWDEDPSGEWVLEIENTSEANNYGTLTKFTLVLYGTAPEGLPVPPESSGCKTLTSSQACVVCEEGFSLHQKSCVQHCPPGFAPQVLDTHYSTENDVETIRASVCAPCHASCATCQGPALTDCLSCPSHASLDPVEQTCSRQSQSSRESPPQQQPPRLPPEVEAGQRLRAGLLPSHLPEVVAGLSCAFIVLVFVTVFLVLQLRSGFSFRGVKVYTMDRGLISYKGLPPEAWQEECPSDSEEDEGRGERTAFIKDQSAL

In the case of `CCC(C)SSc1ncc[nH]1` (stereo not given), the Potency in experiment [1] is 16.6 µM (active). In experiment [2], the Potency entry is “inactive”.
The matching figures for `COc1cc2c(cc1OC)[C@@H]1Cc3ccc(OC)c(OC)c3CN1CC2`: “inactive” and “inactive”.
Take `COc1cc([C@@H]2c3cc4c(cc3[C@@H](O[C@@H]3O[C@@H]5CO[C@@H](C)O[C@@H]5[C@H](O)[C@@H]3O)[C@H]3COC(=O)[C@H]23)OCO4)cc(OC)c1O`: the Potency in experiment [3] was 8.27 µM (active). In addition, the Potency result in experiment [2] is “inactive”.
In the case of `COc1cc(CNC(=O)CCCCC=CC(C)C)ccc1O`, the Potency entry in experiment [3] and in experiment [2] was “inactive” in each case.
In the case of `O=C(CC12CC3CC(CC(C3)C1)C2)Nc1cccc2nc(NCCNCCO)ccc12`, the Potency entry in [1], in [2] and in [4] was “inactive” in each case.
As for `Cc1ccc(S(=O)(=O)Nc2nc3ccccc3nc2Nc2ccc3nsnc3c2)cc1`, the Potency result in [1] and in experiment [2] was “inactive” throughout.
With `CCOC(=O)[C@H](CCc1ccccc1)N[C@@H](C)C(=O)N1CCCC1C(=O)O` (stereo not given in full), the Potency entry in experiment [1], in experiment [5], in experiment [6] and in [7] was “inactive” in each case.
Consider `C[C@H](c1ccc(F)cc1CCCC(=O)O)N(c1cc(F)ccc1F)S(=O)(=O)c1ccc(Cl)cc1`, for which, in experiment [1], the Potency result was “inactive”. Besides, the Potency in experiment [4] is 14.1 µM (active).
For `CN(C)CCN(C)C(=O)c1ccc(NC(=O)Nc2ccc(-c3nc(N4CCOCC4)c4ccn(CC(F)(F)F)c4n3)cc2)cc1`, the Potency in experiment [1] is 4.69 µM (active). The Potency result in experiment [2] was “inactive”.
The like results for `CNC(=O)[C@H](CC1=CN=C2C=CCC=C12)NC(=O)[C@@H](CC(=O)NO)CC(C)C` were, in that order, “inactive” and “inactive”.
Regarding `Fc1ccc(C(c2ccc(F)cc2)N2CCN(CC=Cc3ccccc3)CC2)cc1`, the Potency result in [5], in experiment [6] and in [7] was “inactive” in each case.
As to `N#CC(=C1Nc2ccccc2S1)c1ccnc(OCc2ccc(CN3CCOCC3)cc2)n1`, the Potency result in experiment [1] was “inactive”.
For `O=C1Nc2ccc(I)cc2C1=Cc1cc(Br)c(O)c(Br)c1`, the Potency entry in experiment [1], in [5], in experiment [6] and in experiment [7] was “inactive” in each case. Further, in experiment [2], the Potency was 12.1 µM (active).
For the compound `O=C1NC(=O)C(c2cnc3ccccn23)=C1c1cn2c3c(cccc13)CN(C(=O)N1CCOCC1)CC2`, the Potency in experiment [3] is 10.4 µM (active). For the same compound, the Potency result in experiment [4] was “inactive”.
Regarding `CC[C@H](NC(=O)[C@H](C)NC)C(=O)N1C[C@@H](O)C[C@H]1Cc1c(-c2[nH]c3cc(F)ccc3c2C[C@H]2C[C@H](O)CN2C(=O)[C@H](CC)NC(=O)[C@H](C)NC)[nH]c2cc(F)ccc12`, the Potency entry in experiment [1] is “inactive”. The Potency in experiment [2] is 17.1 µM (active).
For the compound `CC(C)CN(C[C@@H](O)[C@H](Cc1ccccc1)NC(=O)O[C@H]1CO[C@H]2OCC[C@H]21)S(=O)(=O)c1ccc(N)cc1`, the Potency result in experiment [3] and in experiment [2] was “inactive” throughout.
Consider `CC1(C)CC(=O)c2c(C(F)(F)F)nn(-c3ccc(C(N)=O)c(NC4CCC(O)CC4)c3)c2C1` (stereo not given), for which, in experiment [1], the Potency is 0.264 µM (active). For the same compound, the Potency entry in experiment [2] and in [4] was “inactive” each time.
As to `O=C1CN2Cc3c(ccc(Cl)c3Cl)N=C2N1`, in [2], the Potency entry was “inactive”.
With `CC(C)c1onc(-c2c(Cl)cccc2Cl)c1COc1ccc(C=Cc2cccc(C(=O)O)c2)c(Cl)c1`, the Potency in [5] is 30.4 µM (active); in experiment [6], 24.1 µM (active); in experiment [7] it was 24.1 µM (active); in experiment [2], 13.6 µM (active).
Turning to `c1cc(OCCN2CCCCC2)cc(-c2n[nH]c3ccc(-c4ncn[nH]4)cc23)c1`, the Potency in [5] was 21.5 µM (active); in experiment [6], 24.1 µM (active); in [2], 24.1 µM (active). In addition, the Potency result in [4] is “inactive”.
For `O=c1cc(-c2ccc(O)c(O)c2)oc2cc(O)cc(O)c12`, the Potency result in experiment [5] and in experiment [2] was “inactive” throughout. In addition, the call in [8] was inactive.
For the compound `CO[C@H]1O[C@@H]2O[C@@]3(C)CC[C@@H]4[C@@H](C)CC[C@@H]([C@H]1C)[C@@]24OO3`, in experiment [2], the Potency result is “inactive”.
On the same count and under the same terms, as for `CCOC(=O)[C@H]1O[C@H]1C(=O)N[C@@H](CC(C)C)C(=O)NCCC(C)C`, the entry is “inactive”.
Regarding `C[C@H]1COC2=C1C(=O)C(=O)c1c2ccc2c1CCCC2(C)C`, the Potency in experiment [7] was 21.5 µM (active). Besides, the compound was classed as inactive in experiment [8].
For `C[C@]12CCC3=C4CCC(=O)C=C4CC[C@@H]3[C@H]1CC[C@@]2(O)CC#N`, the Potency result in experiment [2] is “inactive”.
Consider `O=S(=O)(O)c1ccc2cc(N=Nc3cc(S(=O)(=O)O)c4cccnc4c3O)ccc2c1`, for which, in experiment [5], the Potency result is “inactive”. Also, the figures for the Potency in experiment [9] and in [4] were 1.39 µM (active) and 0.794 µM (active), respectively.
Take `O=C(c1ccc(C=Cc2n[nH]c3ccccc23)cc1)N1CCNCC1`: the Potency in experiment [2] is 7.64 µM (active).
Consider `CCCCCOC(=O)Nc1nc(=O)n([C@@H]2O[C@H](C)[C@@H](O)C2O)cc1F` (stereo not given in full), for which the Potency result in experiment [2] was “inactive”.
The same measure, in the same setting: in the case of `CC=C1C2C=C(C)CC1(N)c1ccc(=O)[nH]c1C2` (stereo not given) it was “inactive”.
Same read-out and setting: as for `Cc1cn([C@@H]2C[C@@H](O)[C@H](CO)O2)c(=O)[nH]c1=O`, the entry is “inactive”.
